Bioassay records: PubChem BioAssay, several laboratories
tim10-1 inh: growth inhibitors of tim10-1 mutant yeast, primary screen, luminescence, uHTS. 330,000 compounds, 2.2% hits. inhibition, % at 20 µM. AID 463190, 2010. S. cerevisiae tim10-1 ts strain growth, BacTiter-Glo, 24 h;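 active means inhibition of at least 40%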;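 further: mutant grown at 25 °C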
NALP3 yeast inh: NALP3 inflammasome inhibitors in reconstituted yeast, primary screen, luminescence, uHTS; Yeast reconstituted NLRP3/ASC/caspase-1, beta-gal luminescence, 24 h; inhibition, % at 10 µM; 330,000 compounds, 0.39% hits; AID 2825, 2010;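 active means inhibition of 50% or more; inactive means inhibition below 50%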
V-ATPase pH: regulators of yeast V-ATPase proton pumping, primary screen, pHLuorin cytosolic pH fluorescence; S. cerevisiae; response, % at 10 µM; 350,000 compounds, 0.37% hits; in the data active means response mostly above about 7.3%, no sharp cut-off; inactive means mostly below about 5.4%; further: actives read high
TIM10 inh: growth inhibitors of isogenic TIM10 control yeast, primary screen, counter-screen for tim10-1 yeast inhibitor project, luminescence, uHTS; S. cerevisiae TIM10 strain growth, BacTiter-Glo luminescence, 24 h; AID 463195, 2010; inhibition, % at 10 µM; 330,000 compounds, 1.4% hits;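 active means inhibition of 40% or more at the single tested concentration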;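 further: wild-type TIM10 isogenic control strain grown at permissive 25 °C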
NALP1 yeast inh: NALP1 inflammasome inhibitors in reconstituted yeast, colorimetric, S. cerevisiae, triplicate retest. S. cerevisiae NALP1/ASC/caspase-1 growth, X-gal OD620, 72 h. inhibition, % at 10 µM. 280,000 compounds, 0.61% hits. AID 2071, 2009; in the data active means inhibition mostly above about 24%, no sharp cut-off; inactive means mostly below about 32%
tim23-1 inh: growth inhibitors of tim23-1 mutant yeast, primary screen, luminescence, uHTS. S. cerevisiae tim23-1 growth, BacTiter-Glo luminescence, 24 h. inhibition, % at 20 µM. 330,000 compounds, 1.3% hits. AID 463212, 2010;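 active means growth inhibition of the mutant yeast at or above 50%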;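 further: temperature-sensitive mutant grown at 25 °C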
NALP3 yeast conf: NALP3 inhibitors retested in yeast, confirmation, luminescence, single concentration | inhibition, % at 10 µM | shares compounds with NALP3 yeast inh | yeast expressing human NALP3 | 1,300 compounds, 81% hits; in the data active means inhibition above about 48%
Casp1 ASC ctr: CASP1-PYCARD signaling inhibition in yeast, confirmatory test, counterassay for NLRP3 inhibitor program, one-dose; AID 488784, 2010; shares compounds with NALP3 yeast inh; yeast expressing Caspase-1-ASC, luminescence counter screen; inhibition, % at 10 µM; 1,000 compounds, 66% hits
NALP3 yeast rt: NALP3 inhibitors in yeast, repeat test, confirmation, luminescence, single concentration, retest | AID 488794, 2010 | 1,000 compounds, 53% hits | inhibition, % at 10 µM | yeast expressing human NALP3, luminescence read-out | shares compounds with NALP3 yeast inh
Large screens that a line does not name were inactive (follow-up assays come after a bar, where shown). In the library only some 4.2% were active in any assay of this set; here they are far more common. Unless noted, no stated cut-off is given here; in the data, active means inhibition above about 50%; inactive means the rest.

CCCNC(=S)Nc1ccccc1	none
c1ccc2oc(SCc3cn4ccccc4n3)nc2c1	NALP3 yeast inh 56 | NALP3 yeast conf 69 | Casp1 ASC ctr 69 | NALP3 yeast rt 53
Clc1ccccc1Cn1nnc2c(Nc3ccccc3)ncnc21	NALP3 yeast inh 62 | NALP3 yeast conf 74 | Casp1 ASC ctr 55 | NALP3 yeast rt 57
CCCCCCCCCCCCOC(=O)C[N+](C)(C)C	NALP3 yeast inh 53.6 (no result: NALP1 yeast inh) | NALP3 yeast conf inactive | Casp1 ASC ctr 59.1 | NALP3 yeast rt 52.4
CN(C(=O)COC(=O)CCC1CCCCC1)c1c(N)n(Cc2ccccc2)c(=O)[nH]c1=O	none (no result: NALP1 yeast inh)
CCCN1CCC2(CC1)C(C#N)=C(N)Oc1c2sc2nc(C)cc(C)c12	none
COc1ccccc1CN1C(=O)[C@@H]2Cc3c([nH]c4ccccc34)C(C)(C)N2C1=O	none (no result: NALP1 yeast inh)
O=C(CC1SC(=O)NC1=O)Nc1ccc(Cl)cc1 (stereo unspecified)	none
CCOC(=O)c1c(-c2ccccc2)nc2ccccn12	NALP3 yeast inh 97, NALP1 yeast inh 87 | NALP3 yeast conf 99 | Casp1 ASC ctr 99 | NALP3 yeast rt 99
Nc1c2c(=O)oc(-c3ccccc3)cc2nn1-c1ccccc1	NALP3 yeast inh 51 | NALP3 yeast conf 68 | Casp1 ASC ctr 54 | NALP3 yeast rt inactive
CCOc1cc(C=O)ccc1OCCSc1ccc(C)cc1	NALP3 yeast inh 65 | NALP3 yeast conf 69 | Casp1 ASC ctr 65 | NALP3 yeast rt inactive
Cc1ccc(C(C)(C)C)cc1S(=O)(=O)Nc1cccc(C(=O)N2CCN(c3ccccn3)CC2)c1	none (no result: NALP1 yeast inh)
O=C1C(=C(c2ccccc2)c2ccccc2)Nc2ccccc21	NALP3 yeast inh 62.2 | NALP3 yeast conf inactive
Cc1ccccc1C(=O)NNC(=S)Nc1cccc(C(F)(F)F)c1	none
CCCSc1nnc(Sc2nnnn2-c2ccccc2)s1	NALP3 yeast inh 57.7 | NALP3 yeast conf 65.7 | Casp1 ASC ctr 59.5 | NALP3 yeast rt inactive
C=CCc1c(C)nc(C)nc1N/N=C/c1ccccc1O	NALP3 yeast inh 55 | NALP3 yeast conf 57 | Casp1 ASC ctr inactive | NALP3 yeast rt 55
Cc1ccc(Oc2ncccc2COC(=O)Nc2ccccc2C)cc1	none
O=C(Nc1ccc(N2CCCCC2)cc1)C(Cl)c1ccccc1 (stereo unspecified)	NALP3 yeast inh 50.3 | NALP3 yeast conf 55.8 | Casp1 ASC ctr inactive | NALP3 yeast rt inactive
Cc1ccc(NN2C(=O)C=C(c3ccccc3)C2=O)cc1	NALP3 yeast inh 83 (no result: V-ATPase pH) | NALP3 yeast conf 72 | Casp1 ASC ctr 96 | NALP3 yeast rt 62
Cc1c(Cl)cccc1NC(=O)CCN1CCCCCC1	none
COc1cc(C)ccc1OCCOc1ccccc1Cl	NALP3 yeast inh 51 | NALP3 yeast conf 49 | Casp1 ASC ctr inactive | NALP3 yeast rt inactive
Cc1cc(OCc2nc3ccccc3s2)ccc1N	NALP3 yeast inh 55 | NALP3 yeast conf inactive
Cc1ccc(Cl)cc1NC(=S)N(CCCN1CCOCC1)Cc1ccccn1	none
Cc1cc(C)n2nc(SCC(=O)N(CC(C)C)c3c(N)n(CC(C)C)c(=O)[nH]c3=O)nc2n1	none
O=C1/C(=C/c2cccnc2)SC(=S)N1c1ccc(F)cc1	none
CC(=O)N1Cc2ccccc2C(C)CC12CCCCC2 (stereo unspecified)	none
CCOc1ccccc1NC(=O)CCC(=O)Nc1ccccc1OCC	none
Cc1cccc(NC(=O)c2ccc([N+](=O)[O-])cc2Cl)n1	none
C[C@H]1CN([C@@H](C)CO)C(=O)CCCn2nncc2CO[C@@H]1CN(C)Cc1cccc(C(F)(F)F)c1	none (no result: tim10-1 inh, NALP3 yeast inh, TIM10 inh, NALP1 yeast inh, tim23-1 inh)
O=C1/C(=C/c2cccnc2)SC(=S)N1c1ccc(O)cc1	NALP3 yeast inh 87 | NALP3 yeast conf 89 | Casp1 ASC ctr 90 | NALP3 yeast rt 74
CC(=O)Nc1ccc(NC(=O)CSc2nc(C)nc3sc(C)c(C)c23)cc1	none
O=C1CC(SCc2nc3ccccc3[nH]2)C(=O)N1c1ccc(F)cc1 (stereo unspecified)	none
COc1ccccc1N1CCN(c2nccc(C)n2)CC1	NALP3 yeast inh 51.4 | NALP3 yeast conf 62.6 | Casp1 ASC ctr 51.7 | NALP3 yeast rt inactive
Cc1cccc(NC(=O)c2ccc3c(c2)OCCO3)c1	none
O=S(=O)(NCCc1csc(-c2ccccc2)n1)c1ccc2c(c1)OCCO2	none (no result: NALP1 yeast inh)
Cc1ccc(NC(=O)c2cc3ccccc3o2)cc1Cl	NALP3 yeast inh 50.4 | NALP3 yeast conf 67.8 | Casp1 ASC ctr inactive | NALP3 yeast rt inactive
CCOC(=O)Cc1csc(NC(=O)c2cccc(Cl)c2)n1	NALP3 yeast inh 64 (no result: NALP1 yeast inh) | NALP3 yeast conf 60 | Casp1 ASC ctr 68 | NALP3 yeast rt 54
O=S(=O)(c1ccc(F)cc1)c1snnc1-c1ccccc1	none (no result: tim10-1 inh, NALP3 yeast inh, TIM10 inh, tim23-1 inh)
C[C@H](CO)N1C[C@H](C)[C@H](CN(C)S(=O)(=O)c2ccc(C#N)cc2)OCc2cnnn2CCCC1=O	none (no result: tim10-1 inh, NALP3 yeast inh, TIM10 inh, NALP1 yeast inh, tim23-1 inh)
CCn1c(SCC(=O)OC2CCCCC2)nc2ccccc2c1=O	NALP3 yeast inh 51.4 | NALP3 yeast conf 71.2 | Casp1 ASC ctr 50.3 | NALP3 yeast rt inactive
O=C(O)c1ccc(-c2cccc([N+](=O)[O-])c2)o1	none
COc1cccc(NC(=O)c2ccc(OC(F)(F)F)cc2)c1	NALP3 yeast inh 50 (no result: NALP1 yeast inh) | NALP3 yeast conf 63 | Casp1 ASC ctr inactive | NALP3 yeast rt inactive
Cc1ccccc1-c1ccc(Nc2ccc(N3CCOCC3)cc2)nn1	NALP3 yeast inh 64 | NALP3 yeast conf 74 | Casp1 ASC ctr 60 | NALP3 yeast rt 62
O=C(Nc1ccc(F)cc1)C1(S(=O)(=O)c2ccc(Cl)cc2)CC1	NALP3 yeast inh 55.1 | NALP3 yeast conf 74.8 | Casp1 ASC ctr inactive | NALP3 yeast rt inactive
COc1ccc(NC(=O)c2cc3ccccc3o2)cc1	NALP3 yeast inh 55.3 | NALP3 yeast conf 79.2 | Casp1 ASC ctr 66.4 | NALP3 yeast rt 61.4
C/C(=N\NC(=S)NCCc1ccccc1)c1ccc(Cl)cc1Cl	NALP3 yeast inh 58 | NALP3 yeast conf inactive | Casp1 ASC ctr 77 | NALP3 yeast rt 58
Clc1ccc(/C=C/c2nc3ccccc3[nH]2)cc1	NALP3 yeast inh 54 | NALP3 yeast conf 77 | Casp1 ASC ctr 54 | NALP3 yeast rt 71
